Experimental data reported in PubChem BioAssay AID488969 (Vanderbilt High Throughput Screening Facility, 2010).
Over roughly 110,000 compounds, “z-score” has its median near -0.1; the highest 2% begin near 2. Only a selection was taken, and the highest values are over-represented in it overall. Activity calls are given as the source filed them.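 How the source made its calls: active means z-score in the third read window above 3 or below -3; inactive means the rest.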

Each compound was assayed against Metabotropic glutamate receptor 8 (Rattus norvegicus) (UniProt P70579) (assay: rat mGluR8 modulators via GIRK flux, primary screen, cell-based, thallium flux, HTS (AID 488969)). Conditions: HEK293 rat mGluR8, GIRK (G protein-gated inwardly rectifying potassium channel) thallium flux, FluoZin2; at 10 µM; stronger effect = higher value; submaximal glutamate (EC20) added with thallium.
Metabotropic glutamate receptor 8 (Rattus norvegicus), sequence (P70579 whole entry, looked up): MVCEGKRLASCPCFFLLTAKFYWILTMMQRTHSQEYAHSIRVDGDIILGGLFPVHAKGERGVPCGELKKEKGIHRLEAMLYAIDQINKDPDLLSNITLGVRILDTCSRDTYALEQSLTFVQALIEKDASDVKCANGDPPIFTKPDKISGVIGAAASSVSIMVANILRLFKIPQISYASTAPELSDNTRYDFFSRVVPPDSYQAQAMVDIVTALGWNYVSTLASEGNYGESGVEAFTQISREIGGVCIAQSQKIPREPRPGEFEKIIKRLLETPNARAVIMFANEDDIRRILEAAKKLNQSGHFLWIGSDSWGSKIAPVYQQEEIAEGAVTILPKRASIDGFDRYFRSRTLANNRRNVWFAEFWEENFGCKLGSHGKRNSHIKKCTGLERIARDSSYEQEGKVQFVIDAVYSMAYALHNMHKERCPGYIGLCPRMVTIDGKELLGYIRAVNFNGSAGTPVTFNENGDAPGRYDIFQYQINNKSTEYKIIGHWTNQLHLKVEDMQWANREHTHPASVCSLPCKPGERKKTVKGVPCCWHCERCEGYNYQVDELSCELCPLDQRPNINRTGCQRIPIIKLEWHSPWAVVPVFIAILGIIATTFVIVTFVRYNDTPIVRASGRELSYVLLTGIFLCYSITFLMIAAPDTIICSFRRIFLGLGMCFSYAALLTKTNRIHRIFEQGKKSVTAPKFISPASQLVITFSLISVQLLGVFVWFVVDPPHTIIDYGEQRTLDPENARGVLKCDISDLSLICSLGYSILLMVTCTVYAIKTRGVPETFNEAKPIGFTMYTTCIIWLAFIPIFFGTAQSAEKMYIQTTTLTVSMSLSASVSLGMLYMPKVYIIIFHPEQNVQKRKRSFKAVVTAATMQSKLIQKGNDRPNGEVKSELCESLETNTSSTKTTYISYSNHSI

| Structure (SMILES) | z-score |
| --- | --- |
| O=C(CNC(=O)c1ccccc1)NCC1COc2ccccc2O1 (stereo not given) | 0.11 |
| CCN1CCN(c2ccc(NC(=O)CCc3c(C)nc4c(-c5ccccc5)c(C)nn4c3C)cc2)CC1 | 3.06 (active) |
| COC(=O)c1cc(NC(=O)C2CC2)cc(C(=O)OC)c1 | 0.0071 |
| O=c1cc(NS(=O)(=O)c2ccccc2)nc(SCc2ccc(Cl)cc2)[nH]1 | 0.485 |
| CC(=O)Nc1ccc(Oc2cnccn2)cc1 | -0.0949 |
| COc1ccc(/C=c2\s/c(=C/C(=O)c3ccc(C)cc3)[nH]c2=O)c(OC)c1 | 0.0664 |
| CC(C(=O)Nc1sc2c(c1C(=O)NCC1CCCO1)CCC2)N1C(=O)c2ccccc2C1=O (stereo not given) | -1 |
| CCc1cccc(NC(=O)COc2ccccc2)c1 | 0.78 |
| Cc1ccc(C(=O)Nc2nc(-c3ccccc3)c(-c3ccccc3)o2)cc1 | 3.53 (active) |
| COc1cccc(NC(=O)CC2COc3ccccc3O2)c1 (stereo not given) | 5.36 (active) |
| C=CCn1c(SCc2c(C)noc2C)nc2sc3c(c2c1=O)CCCC3 | -0.0819 |
| Cn1c(NC(=O)Cc2cccs2)cc(=O)n(C)c1=O | 0.422 |
| FC(F)(F)c1cccc(NC(=S)Nc2ccc(Cl)cc2Cl)c1 | 1.29 |
| CC(=O)Nc1nonc1-c1nc2ccccc2n1N(C(C)=O)C(C)=O | -2.35 |
| O=c1c2c3c(sc2nc2n1CCCC2)CCCC3 | -0.196 |
| COc1ccc(-c2nc3c(c4nnc(SC(C)C(=O)Nc5ccccc5)n24)COC(C)(C)C3)cc1 (stereo not given) | -0.351 |
| O=C(COc1ccccc1)Nc1nnc(-c2ccccc2)o1 | -0.421 |
| CCC(NC(=O)Cn1cnc2c(=O)n(C)c(=O)n(C)c21)c1ccccc1 (stereo not given) | 0.0869 |
| O=C(COC(=O)CCC1CCCC1)Nc1ccccc1Sc1ccccc1 | -0.2 |
| CCOc1nc(N(C)C)nc(-n2nnc(C(C)=O)c2C)n1 | -0.22 |
| CC1=NN(c2ccccc2)C(=O)C1C(=O)c1ccc(Cl)cc1 (stereo not given) | 2.14 |
| Cc1cccc(NC(=O)CN(C)S(=O)(=O)c2cnc[nH]2)c1 | 1.6 |
| C/C(N)=C(/C#N)C(=O)CSc1nc2ccccc2c(=O)n1-c1ccc(C)c(Cl)c1 | -0.275 |
| COc1cc(C(=O)N(Cc2ccco2)Cc2cc3ccccc3[nH]c2=O)cc(OC)c1OC | -0.671 |
| O=C(N/N=C1/C(=O)c2cccc3cccc1c23)c1ccc(Cl)cc1 | 3.2 (active) |

| Structure (SMILES) | z-score |
| --- | --- |
| O/N=C/c1cn(-c2ccccc2)nc1-c1ccc2c(c1)OCCO2 | -0.458 |
| Nc1n[nH]c(-c2ccccc2)n1 | 0.189 |
| CNC(=S)N(Cc1ccc(OC)cc1)C1CC(=O)N(c2ccc(C(=O)OC)cc2)C1=O (stereo not given) | -0.228 |
| CCn1c(NC(C)=O)nc2ccccc21 | -0.0713 |
| Cc1cc(C)c2oc(-c3ccc(C)c(NC(=S)NC(=O)/C=C/c4ccco4)c3)nc2c1 | -0.0423 |
| N=C(N)SCc1nc2ccccn2c1Br | 0.308 |
| COc1ccc(C(=O)NN=C(Cc2ccccc2)Cc2ccccc2)cc1OC | -0.165 |
| CCCSc1nn2c(=O)c3ccccc3nc2s1 | -0.252 |
| CCOC(=O)C1CCCN(C(=O)c2sc3nc(C)nc(N(CC)CC)c3c2C)C1 (stereo not given) | -0.328 |
| COc1cc(/C=C2\SC(=S)N(Nc3ncc(C(F)(F)F)cc3Cl)C2=O)ccc1O | 1.29 |
| COc1ccc(NS(=O)(=O)c2cc(S(C)(=O)=O)ccc2C)cc1 | -0.235 |
| CCOc1ccc(N2C(=O)CC(SC(=NC)Nc3ccc(F)cc3)C2=O)cc1 (stereo not given) | 3.7 (active) |
| CC1=NNC(=O)C1CCC(=O)N/N=C/C(Br)=C/c1ccccc1 (stereo not given) | -0.0952 |
| COc1cc2c(cc1NCc1ccccn1)oc1ccccc12 | -0.0883 |
| Cc1ccccc1N1C(=O)C(Oc2ccc(Cl)cc2)C1CNCCCOC(C)C (stereo not given) | 2.95 |
| O=C(Cc1cccs1)NNC(=S)NC(=O)c1ccccc1 | 0.646 |
| O=C1Nc2ccccc2SC(c2ccccc2)C1O (stereo not given) | -0.0924 |
| Cc1cc(C)cc(SCc2noc(C(=O)NCC3CCCO3)c2C(=O)O)c1 (stereo not given) | -0.238 |
| CCc1ccc2c(c1)c(N=NC1=NC(=O)CS1)c(O)n2CC | 2.98 |
| COc1ccc2c(c1)c1ncn(CCN3CCNCC3)c(=O)c1n2C | -0.141 |
| Cc1ccc(C2CC2C(=O)NN)cc1 (stereo not given) | -0.033 |
| CSc1nnc(-c2cc(-c3ccc(C)cc3)nc3ccccc23)o1 | -0.0721 |
| O=C(CNC(=O)c1cccc(F)c1)OCc1cc(=O)n2cc(Br)ccc2n1 | -0.354 |
| Nc1ccc(C2(c3ccc(N)cc3)C(=O)Nc3ccccc32)cc1 | -0.763 |
| S=c1[nH]nc(-c2ccco2)n1/N=C/c1ccccc1Cl | 1.07 |

| Structure (SMILES) | z-score |
| --- | --- |
| O=c1cc(-c2cccs2)oc2ccc(Cl)cc12 | -0.565 |
| O=C1NN(c2ccccc2)C(=O)/C1=C/c1coc2ccccc2c1=O | -0.738 |
| COCCN=c1scc(-c2cc(OC)ccc2OC)n1/N=C/c1c[nH]c2ccccc12 | -0.343 |
| O=C(CCCC(=O)NC1CCCC1)NC1CCCC1 | -0.0851 |
| CCN1CCCC1CNC(=O)C1CCN(Cc2nc(-c3cccc(Br)c3)oc2C)CC1 (stereo not given) | 4.3 (active) |
| O=[N+]([O-])c1cc(F)c(N2CCCCC2)cc1N1CCOCC1 | -0.193 |
| CC(C)(C)NC(=O)C(c1ccc(F)cc1)N(Cc1ccco1)C(=O)Cn1nnc(-c2cccs2)n1 (stereo not given) | -0.585 |
| CCOc1ccc(N(CC(=O)NCC2CCCO2)C(=O)CCC(=O)Nc2ccccn2)cc1 (stereo not given) | -1.08 |
| O=C(COC(=O)c1cc(-c2cccs2)nn1-c1ccccc1)Nc1ccc(Cl)c([N+](=O)[O-])c1 | 0.0111 |
| O=C(NCCCn1ccnc1)Nc1ccc(Cl)c(Cl)c1 | 3.92 (active) |
| Clc1ccc2[nH]c3c(NCC4CCCO4)ncnc3c2c1 (stereo not given) | -3.05 (active) |
| O=C(NNc1c2ccccc2nc2ccccc12)c1ccc(O)cc1 | 2.21 |
| CCCCn1c(SCC(=O)Nc2cc(C)on2)nnc1-c1ccco1 | 1.3 |
| CCOC(=O)C(CC)n1cnc2c(nnn2-c2ccc(C)cc2)c1=O (stereo not given) | -0.636 |
| CC12CN(Cc3ccccc3)CC(C)(CN(Cc3ccccc3)C1)C2=NO | 2.4 |
| O=C(NC(=S)Nc1ccc(N2CCOCC2)c(Cl)c1)C(c1ccccc1)c1ccccc1 | 0.604 |
| CCCN(/C=N/c1sc2c(c1C#N)CCCCC2)CCC | -0.155 |
| Cc1cccc(OCCn2c(=S)[nH]c3ccccc32)c1 | 2.83 |
| CC(C)(C)c1ccc(CSc2nnc(-c3ccccn3)n2Cc2ccco2)cc1 | -0.295 |
| O=C(NCC1CCCO1)c1sc2ccccc2c1Cl (stereo not given) | -0.467 |
| CC1(C)Oc2nc3ccccc3n2/C1=C\C#N | -0.233 |
| CCn1ncc(Cl)c1C(=O)NC(C)c1ccccc1 (stereo not given) | 0.00989 |
| COc1ccc(NC(=S)NNC(=O)COc2ccc(Cl)cc2Cl)cc1 | 2.95 |
| Cc1ccc(Nc2nc(N)c([N+](=O)[O-])c(NCc3ccco3)n2)cc1C | 0.169 |
| COc1ccc(NC(=O)CN(c2ccc(C)cc2)S(=O)(=O)c2c(C)nn(C)c2C)cc1OC | -0.248 |
